Data on 36 compounds can be found in the supplement of paper PMC3414501.

Counter-ions that a name gives are not always drawn.

For the first test, the system named is S. cerevisiae SK1 pCDA2-eGFP (USY613), sporulating. The experiment in a line: CDA2-GFP sporulation assay sensitivity score (z-score vs DMSO controls); higher = stronger inhibition of sporulation, active = hit call of the paper.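 Further: active if sensitivity score above 5.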
Turning to `Cn1nnc2c(C(N)=O)ncn2c1=O` [Temozolomide] (stock concentration (mM, diluted 1:100): 10), the “CDA2-GFP sporulation assay sensitivity score” value was -0.1 (inactive). Consider `Cc1ncc([N+](=O)[O-])n1CCO` [Metronidazole] (stock concentration (mM, diluted 1:100): 10), for which the “CDA2-GFP sporulation assay sensitivity score” value is 0.28 (inactive). Still for that read-out and setting: the same measure for `Oc1ccc(C2CNCCc3c2cc(O)c(O)c3Cl)cc1` (stereo not drawn) [Fenoldopam mesylate] (stock concentration (mM, diluted 1:100): 7.7): -0.81 (inactive). The same measure, in the same setting: to `C[C@@H]1C[C@H]2[C@@H]3C[C@H](F)C4=CC(=O)C(Cl)=C[C@]4(C)[C@@]3(F)[C@@H](O)C[C@]2(C)[C@@]1(O)C(=O)CO` [Halometasone monohydrate] (stock concentration (mM, diluted 1:100): 10) belongs 0.27 (inactive); to `O=c1[nH]c(=O)n(C2CCCO2)cc1F` (stereo not drawn) [Ftorafur] (stock concentration (mM, diluted 1:100): 10), 0.02 (inactive); to `Clc1ccccc1CN1CCc2sccc2C1` [Ticlopidine hydrochloride] (stock concentration (mM, diluted 1:100): 8.7), 2.24 (inactive).

For `COc1cc(C)c(Cc2cnc(N)nc2N)cc1OC` [Ormetoprim] (stock concentration (mM, diluted 1:100): 10), the “CDA2-GFP sporulation assay sensitivity score” value is 0.05 (inactive).

The next test relates to S. cerevisiae AD1-9 (efflux-pump deficient), vegetative growth in YPD. Briefly: growth sensitivity score (doubling time z-score vs DMSO controls); higher = slower growth, strongly negative scores also mark growth inhibition (complete suppression), active = hit call of the paper. The method in brief:
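Optical density of Saccharomyces cerevisiae cultures in microtiter plates was followed every 15 min for 24 hours after seeding at an OD600 of 0.065. Eight solvent-only wells were run per experiment. Growth sensitivity scores were found by subtracting the solvent-only mean from the compound mean and dividing by the solvent-only standard deviation.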
The compound `O=C(O)c1cc(/N=N/c2ccc(S(=O)(=O)Nc3ccccn3)cc2)ccc1O` [Sulfasalazine] (stock concentration (mM, diluted 1:100): 10) came in with a growth sensitivity score of -2.95.

Turning to `CCn1cc(C(=O)O)c(=O)c2cc(F)c(N3CCN(C)CC3)cc21` [Pefloxacin mesylate] (stock concentration (mM, diluted 1:100): 7.9), the growth sensitivity score was 3.65 (active).

As to `CC(=O)CCCCn1c(=O)c2c(ncn2C)n(C)c1=O` [Pentoxifylline] (stock concentration (mM, diluted 1:100): 10), the growth sensitivity score was -1.09 (inactive).

As for `Cc1ncc([N+](=O)[O-])n1CC(C)O` (stereo not drawn) [Secnidazole] (stock concentration (mM, diluted 1:100): 10), the growth sensitivity score was -0.44 (inactive). Still for that read-out and setting: to `CN1C(C(=O)Nc2ccccn2)=C(O)c2ccccc2S1(=O)=O` [Piroxicam] (stock concentration (mM, diluted 1:100): 10) belongs 0.98 (inactive). On to `C[C@@H](c1ncncc1F)[C@](O)(Cn1cncn1)c1ccc(F)cc1F` [Voriconazole] (stock concentration (mM, diluted 1:100): 9.9), for which the growth sensitivity score was 20.3 (active). The same measure, in the same setting: to `O=C1CN2Cc3c(ccc(Cl)c3Cl)N=C2N1` [Anagrelide hydrochloride] (stock concentration (mM, diluted 1:100): 8.8) belongs -1.22 (inactive); to `C[C@H]1[C@H](OC(=O)CCC(=O)O)O[C@@H]2O[C@@]3(C)CC[C@H]4[C@H](C)CC[C@@H]1[C@@]24OO3` [Artesunate] (stock concentration (mM, diluted 1:100): 10), 23.2 (active).

Take `CC(C)Oc1ccc2c(=O)c(-c3ccccc3)coc2c1` [Ipriflavone] (stock concentration (mM, diluted 1:100): 10): the growth sensitivity score was 3.44 (active).

As to `CCOC(=O)c1ccc(OC(=O)CCCCCNC(=N)N)cc1` [Gabexate mesylate] (stock concentration (mM, diluted 1:100): 7.7), the growth sensitivity score was 10.8 (active). On to `Cc1cc2c(s1)Nc1ccccc1N=C2N1CCN(C)CC1` [Olanzapine] (stock concentration (mM, diluted 1:100): 9.9), for which the growth sensitivity score is -0.74 (inactive). `CN1[C@@H]2CC[C@H]1C[C@@H](OC(=O)c1c[nH]c3ccccc13)C2` [Tropisetron hydrochloride] (stock concentration (mM, diluted 1:100): 7.7) showed a growth sensitivity score of -2.07.

Take `Oc1ccc(/C=C/c2cc(O)cc(O)c2)cc1` [Resveratrol] (stock concentration (mM, diluted 1:100): 10): the growth sensitivity score was -0.99 (inactive). With `Nc1ncnc2c1ncn2[C@@H]1O[C@H](CO)C[C@@H]1O` [3-Deoxydenosine] (stock concentration (mM, diluted 1:100): 10), the growth sensitivity score was 110 (active).

Take `N#Cc1ccc(C(c2ccc(C#N)cc2)n2cncn2)cc1` [Letrozol] (stock concentration (mM, diluted 1:100): 10): the growth sensitivity score is 20.4 (active). With `COc1cc(C(=O)NC2CCCNC2)cc(OC)c1OC` (stereo not drawn) [Troxipide] (stock concentration (mM, diluted 1:100): 10.1), the growth sensitivity score is -0.49 (inactive).

Regarding `CCC(=O)NS(=O)(=O)c1ccc(-c2c(-c3ccccc3)noc2C)cc1` [Parecoxib] (stock concentration (mM, diluted 1:100): 9.8), the growth sensitivity score was 0.73 (inactive).

As for `NC(=O)c1cccnc1` [Nicotinamide] (stock concentration (mM, diluted 1:100): 10), the growth sensitivity score was -0.97 (inactive). With `CC(Oc1c(Cl)cccc1Cl)C1=NCCN1` (stereo not drawn) [Lofexidine hydrochloride] (stock concentration (mM, diluted 1:100): 10), the growth sensitivity score is -0.79 (inactive).

As to `CCCc1nc2c(C)cc(-c3nc4ccccc4n3C)cc2n1Cc1ccc(-c2ccccc2C(=O)O)cc1` [Telmisartan] (stock concentration (mM, diluted 1:100): 10), the growth sensitivity score is 43.7 (active). The same measure, in the same setting: the same measure for `NNCCc1ccccc1` [Phenelzine sulfate salt] (stock concentration (mM, diluted 1:100): 10): -0.66 (inactive). With `CN1CCCCC1CCN1c2ccccc2Sc2ccc([S+](C)[O-])cc21` (stereo not drawn) [Mesoridazine] (stock concentration (mM, diluted 1:100): 10), the growth sensitivity score was 278 (active). On the same count and under the same terms, the same measure for `CC(C)NCC(O)COc1ccc(COCCOC(C)C)cc1` (stereo not drawn) [Bisoprolol fumarate] (stock concentration (mM, diluted 1:100): 8.5): -0.36 (inactive). Still for that read-out and setting: to `CC#C[C@]1(O)CC[C@H]2[C@@H]3CCC4=CC(=O)CCC4=C3[C@@H](c3ccc(N(C)C)cc3)C[C@@]21C` [Mifepristone] (stock concentration (mM, diluted 1:100): 10) belongs 172 (active); to `Cc1ccnc2c1NC(=O)c1cccnc1N2C1CC1` [Viramune] (stock concentration (mM, diluted 1:100): 10), -1.4 (inactive); to `CCCc1c(OCCCCc2nnn[nH]2)ccc(C(C)=O)c1O` (stock concentration (mM, diluted 1:100): 10), 5.49 (active). Take `COc1ccc(-c2cc(=O)c3c(OC)c(OC)c(OC)c(OC)c3o2)cc1OC` [Nobiletin] (stock concentration (mM, diluted 1:100): 10): the growth sensitivity score was 3.87 (active). As to `COc1cc2nc(N3CCN(C(=O)c4ccco4)CC3)nc(N)c2cc1OC` [Prazosin] (stock concentration (mM, diluted 1:100): 10), the growth sensitivity score was 2.31 (active). For `CC[C@H]1OC(=O)[C@H](C)[C@@H](O[C@H]2C[C@@](C)(OC)[C@@H](O)[C@H](C)O2)[C@H](C)[C@@H](O[C@@H]2O[C@H](C)C[C@H](N(C)C)[C@H]2O)[C@](C)(OC)C[C@@H](C)C(=O)[C@H](C)[C@@H](O)[C@]1(C)O` [Clarithromycin] (stock concentration (mM, diluted 1:100): 10), the growth sensitivity score was -1.97 (inactive). Turning to `Cn1nnc2c(C(N)=O)ncn2c1=O` [Temozolomide] (stock concentration (mM, diluted 1:100): 10), the growth sensitivity score was -0.09 (inactive). Regarding `Cc1ncc([N+](=O)[O-])n1CCO` [Metronidazole] (stock concentration (mM, diluted 1:100): 10), the growth sensitivity score was -0.99 (inactive). Turning to `Oc1ccc(C2CNCCc3c2cc(O)c(O)c3Cl)cc1` (stereo not drawn) [Fenoldopam mesylate] (stock concentration (mM, diluted 1:100): 7.7), the growth sensitivity score is -1.09 (inactive). With `C[C@@H]1C[C@H]2[C@@H]3C[C@H](F)C4=CC(=O)C(Cl)=C[C@]4(C)[C@@]3(F)[C@@H](O)C[C@]2(C)[C@@]1(O)C(=O)CO` [Halometasone monohydrate] (stock concentration (mM, diluted 1:100): 10), the growth sensitivity score was 2.32 (active). With `O=c1[nH]c(=O)n(C2CCCO2)cc1F` (stereo not drawn) [Ftorafur] (stock concentration (mM, diluted 1:100): 10), the growth sensitivity score was -0.92 (inactive). On to `Clc1ccccc1CN1CCc2sccc2C1` [Ticlopidine hydrochloride] (stock concentration (mM, diluted 1:100): 8.7), for which the growth sensitivity score was 1.32 (inactive). `COc1cc(C)c(Cc2cnc(N)nc2N)cc1OC` [Ormetoprim] (stock concentration (mM, diluted 1:100): 10) gave a growth sensitivity score of -2.46.
